The source of these data is PubChem BioAssay (NCI).

Some test systems named below: SK-MEL-2 melanoma; EKVX NSCLC; SN12C renal; UO-31 renal; TK-10 renal; ACHN renal; CAKI-1 renal; A498 renal; CCRF-CEM leukemia; MOLT-4 leukemia.
Common to all, as to experiment: NCI-60 one-dose screen, 48 h (100 = growth as untreated, 0 = no growth, -100 = all killed)
Holding throughout (settings): 10 µM unless noted

“And” between values parts separate entries of the source, which are not always exact repeats. Identical values can stand only once. This is part of a sample that, as a whole, favours compounds with a hit. Of some 83,000 tested, about 20% had one in any assay.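 48-hour exposure, single concentration, 96-well plates; percent growth endpoint where 0 means no net growth. Active: below 10.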 The source made the active and inactive calls.

In the case of `CCCC(=O)OCC(COC(=O)CCC)OC(=O)CCC`, the growth in the experiment with SK-MEL-2 melanoma was 99.2% (inactive); in the experiment on EKVX NSCLC, 93.7% (inactive); with SN12C renal, 96.9% (inactive); with UO-31 renal, 87.3% (inactive); in the experiment with TK-10 renal it was 99.4% (inactive); with ACHN renal, 108% (inactive). Further, the growth with CAKI-1 renal was 94.8% (inactive); with A498 renal, 104% (inactive); with CCRF-CEM leukemia it was 95.4% (inactive); in the experiment on MOLT-4 leukemia, 102% (inactive).
With `O=C(c1ccc(Cl)cc1)C1C(c2ccccc2)C1[N+](=O)[O-]` (stereo not given), the growth with SK-MEL-2 melanoma was 106% (inactive); in the experiment with EKVX NSCLC it was 105% (inactive); with SN12C renal it was 104% (inactive); in the experiment on UO-31 renal it was 74.8% (inactive); with TK-10 renal, 95.1% (inactive); with ACHN renal it was 111% (inactive). Moreover, the growth in the experiment with CAKI-1 renal is 99.1% (inactive); with A498 renal it was 86.3% (inactive); in the experiment on CCRF-CEM leukemia it was 103% (inactive); in the experiment with MOLT-4 leukemia, 83.7% (inactive).
Consider `OCc1cccc(F)c1`, for which the growth was 2.28% (active) in the experiment on SK-MEL-2 melanoma; 106% (inactive) with EKVX NSCLC; 83.6% (inactive) in the experiment on SN12C renal; 75.1% (inactive) with UO-31 renal; 96.5% (inactive) in the experiment with TK-10 renal; -0.315% (active) with ACHN renal. For the same compound, the growth in the experiment with CAKI-1 renal is 34.2% (inactive); in the experiment with A498 renal, 111% (inactive); in the experiment with CCRF-CEM leukemia it was 103% (inactive); with MOLT-4 leukemia, 83.5% (inactive).
Take `CNc1ccc(Cl)cc1S(=O)(=O)c1ccccc1[N+](=O)[O-]`: the growth with SK-MEL-2 melanoma is 103% (inactive) and 85.6% (inactive); in the experiment on EKVX NSCLC it was 103% (inactive) and 94.5% (inactive); with SN12C renal, 89.8% (inactive) and 98.3% (inactive); in the experiment with UO-31 renal, 91.8% (inactive) and 92.6% (inactive); with TK-10 renal it was 99.7% (inactive) and 95% (inactive); in the experiment on ACHN renal, 107% (inactive) and 97.9% (inactive). Besides, the growth was 84.6% (inactive) and 41.1% (inactive) with CAKI-1 renal; 118% (inactive) in the experiment with A498 renal; 84.9% (inactive) and 93.3% (inactive) with CCRF-CEM leukemia; 85.6% (inactive) and 103% (inactive) in the experiment on MOLT-4 leukemia.
Turning to `CC(=O)C[n+]1ccccc1Sc1ccc(Cl)cc1`, the growth in the experiment on SK-MEL-2 melanoma was 132% (inactive); in the experiment on EKVX NSCLC, 103% (inactive); in the experiment on SN12C renal it was 49.5% (inactive); with UO-31 renal it was 60.5% (inactive); in the experiment on TK-10 renal, 104% (inactive); in the experiment with ACHN renal, 113% (inactive). Also, the growth was 90.9% (inactive) in the experiment on CAKI-1 renal, 76.4% (inactive) with A498 renal, -9.4% (active) in the experiment on CCRF-CEM leukemia and 18.9% (inactive) with MOLT-4 leukemia.
As for `CC(C)(C)C1=CC(=O)C(C(C)(C)C)=CC1=O`, the growth was 95.2% (inactive) and 94.5% (inactive) in the experiment on SK-MEL-2 melanoma; 97.6% (inactive) and 108% (inactive) with EKVX NSCLC; 93.7% (inactive) and 102% (inactive) with SN12C renal; 93.1% (inactive) and 91.5% (inactive) with UO-31 renal; 102% (inactive) and 94.6% (inactive) with TK-10 renal; 94.5% (inactive) and 114% (inactive) in the experiment on ACHN renal. Further, the growth is 90.7% (inactive) with CAKI-1 renal; 122% (inactive) with A498 renal; 96.1% (inactive) and 97.9% (inactive) in the experiment on CCRF-CEM leukemia; 83.4% (inactive) and 105% (inactive) with MOLT-4 leukemia.
Take `CCNCc1ccccc1`: the growth is 111% (inactive) in the experiment with SK-MEL-2 melanoma; 111% (inactive) in the experiment on EKVX NSCLC; 104% (inactive) in the experiment with SN12C renal; 86.7% (inactive) in the experiment with UO-31 renal; 100% (inactive) in the experiment on TK-10 renal; 110% (inactive) in the experiment on ACHN renal. The growth with CAKI-1 renal was 101% (inactive); with A498 renal, 97.4% (inactive); in the experiment with CCRF-CEM leukemia, 121% (inactive); with MOLT-4 leukemia, 103% (inactive).
As to `CC(NC(=O)CCl)c1ccccc1` (stereo not given), the growth with SK-MEL-2 melanoma was 104% (inactive); in the experiment on EKVX NSCLC it was 99% (inactive); in the experiment on SN12C renal it was 110% (inactive); with UO-31 renal, 98.8% (inactive); with TK-10 renal, 98.8% (inactive); in the experiment on ACHN renal, 106% (inactive). The growth with CAKI-1 renal is 101% (inactive); with A498 renal it was 83.9% (inactive); in the experiment with CCRF-CEM leukemia it was 105% (inactive); in the experiment on MOLT-4 leukemia it was 101% (inactive).
Take `O=C(O)C(Cc1ccc(OS(=O)(=O)Cc2ccccc2)cc1)NS(=O)(=O)Cc1ccccc1` (stereo not given): the growth with SK-MEL-2 melanoma was 110% (inactive) and 108% (inactive); in the experiment on EKVX NSCLC, 102% (inactive) and 115% (inactive); in the experiment with SN12C renal, 110% (inactive) and 104% (inactive); in the experiment on UO-31 renal, 95.8% (inactive) and 86.1% (inactive); with TK-10 renal, 101% (inactive) and 110% (inactive); with ACHN renal, 105% (inactive) and 101% (inactive). Also, the growth is 90.9% (inactive) and 98.6% (inactive) in the experiment with CAKI-1 renal; 114% (inactive) and 130% (inactive) in the experiment with A498 renal; 115% (inactive) and 112% (inactive) in the experiment with CCRF-CEM leukemia; 121% (inactive) and 102% (inactive) in the experiment with MOLT-4 leukemia.
Turning to `Nc1ccc(O)c(C(=O)O)c1`, the growth is 110% (inactive) and 124% (inactive) and 122% (inactive) in the experiment with SK-MEL-2 melanoma; 101% (inactive) and 99.5% (inactive) and 106% (inactive) in the experiment with EKVX NSCLC; 82% (inactive) and 103% (inactive) and 98.7% (inactive) in the experiment on SN12C renal; 101% (inactive) and 92% (inactive) and 67.8% (inactive) in the experiment with UO-31 renal; 133% (inactive) and 110% (inactive) and 98.8% (inactive) in the experiment on TK-10 renal; 99.3% (inactive) and 108% (inactive) and 82.8% (inactive) in the experiment with ACHN renal. The growth in the experiment with CAKI-1 renal was 107% (inactive) and 102% (inactive) and 99.8% (inactive); with A498 renal, 108% (inactive) and 88% (inactive); in the experiment on CCRF-CEM leukemia, 106% (inactive); in the experiment on MOLT-4 leukemia, 97.8% (inactive) and 104% (inactive) and 105% (inactive).
With `CC1(CO)CCCC1NCCNC1CCCC1(C)CO` (stereo not given), the growth in the experiment on SK-MEL-2 melanoma is 89.9% (inactive) and 110% (inactive); in the experiment with EKVX NSCLC it was 101% (inactive); with SN12C renal, 98% (inactive) and 103% (inactive); in the experiment on UO-31 renal, 105% (inactive) and 86% (inactive); in the experiment on TK-10 renal it was 108% (inactive); in the experiment with ACHN renal, 105% (inactive) and 100% (inactive). The growth is 99.5% (inactive) and 92.3% (inactive) in the experiment with CAKI-1 renal; 102% (inactive) and 111% (inactive) in the experiment with A498 renal; 99.6% (inactive) in the experiment with CCRF-CEM leukemia; 115% (inactive) and 104% (inactive) in the experiment with MOLT-4 leukemia.
`N#CC1c2ccccc2C=CN1C(=O)c1ccccc1` (stereo not given): the growth in the experiment on SK-MEL-2 melanoma was 109% (inactive); in the experiment with EKVX NSCLC it was 106% (inactive) and 92.7% (inactive); in the experiment on SN12C renal it was 99.8% (inactive) and 94.3% (inactive); with UO-31 renal, 78.6% (inactive) and 97.8% (inactive); in the experiment with TK-10 renal, 109% (inactive) and 115% (inactive); in the experiment with ACHN renal it was 94.6% (inactive) and 90% (inactive). For the same compound, the growth is 97.6% (inactive) and -6.46% (active) with CAKI-1 renal; 98.9% (inactive) and 148% (inactive) in the experiment with A498 renal; 88.2% (inactive) and 130% (inactive) in the experiment with CCRF-CEM leukemia; 89.2% (inactive) and 125% (inactive) in the experiment with MOLT-4 leukemia.
